For seven molecules, Potency and outcome results are on record in PubChem BioAssay (Tox21).

A short description of experiment [1]: qHTS assay for small molecule agonists of the p53 signaling pathway (AID 651631; calls by dose curve; also: nearly all actives have a fitted effect of over 15% in size; also: potency is read from the fitted curve at half-maximal effect). In short, it runs like this: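 HCT-116 cells carrying a stable p53 response element–beta-lactamase reporter were plated, rested 5 h at 37 °C, then exposed to compound in DMSO for 16 h at 37 °C; reporter activity was read as FRET substrate fluorescence after 2 h at room temperature.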

Experiment [2] is described as follows: qHTS assay for small molecules that induce genotoxicity in human embryonic kidney cells expressing luciferase-tagged ATAD5 (AID 651632). Also: nearly all actives have a fitted effect of over 15% in size. Also: potency is read from the fitted curve at half-maximal effect. In outline:
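Test compounds were delivered by pin tool onto HEK293T reporter cells (2,000/well) expressing ATAD5 fused to luciferase. After 16 hr at 37C, 5% CO2, Amplite was added for 30 min at room temperature and luminescence was measured.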
On the technique in general: qHTS replaces the single test concentration by a dilution series.

Experiment [3] can be described thus: qHTS assay for small molecule agonists of the p53 signaling pathway - cell viability (AID 651633; calls by dose curve; also: nearly all actives have a fitted effect of over 30% in size). In outline: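 p53RE-bla cells were treated with compound for 16 hours at 37 C. Cytotoxicity was then measured as CellTiter-Glo luminescence after 30 min at room temperature.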
Experiment [4] can be described thus: qHTS assay for small molecules that induce genotoxicity in human embryonic kidney cells expressing luciferase-tagged ATAD5 - cell viability (AID 651634; calls by dose curve; also: nearly all actives have a fitted effect of over 25% in size; also: potency is read from the fitted curve at half-maximal effect). In outline: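 Quantitative high-throughput format. HEK293T cells expressing ATAD5 fused to luciferase were plated at 2,000 cells/well and treated 15.5 hr with compound versus DMSO. Viability was determined by fluorescent live-cell protease substrate, 30 min at 37C.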

Experiment [5] can be described thus: qHTS assay for small molecule disruptors of the mitochondrial membrane potential - cell viability (AID 720634; calls by dose curve;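 also: human HepG2 liver cancer cells; nearly all actives have a fitted effect of over 20% in size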). In outline:
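Same-well counter-screen: following the MMP dye addition, CellTiter-Glo was added to 1 hr compound-treated HepG2 cells and luminescence read after 30 min at room temperature.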

Experiment [6] in a line: qHTS assay to test for compound auto fluorescence at 590 nm (red) in HepG2 cells (AID 720674). In outline:
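HepG2 cells, 2,000 per well in MEM with 10% FBS, attached overnight at 37 C, then got 23 nL compound or DMSO. After 1 hr at 37 C, 5% CO2, red fluorescence was read at 540/590 nm against Rose Bengal sodium as reference.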

A short description of experiment [7]: qHTS assay to test for compound auto fluorescence at 460 nm (blue) in HEK293 cells (AID 720678). In outline: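 After cell attachment (4-5 hr, 37C), compounds were pinned onto HEK293 monolayers in 10% dialyzed FBS medium. The blue channel (405/460 nm) was read following overnight culture. Equivalency was calculated against triamterene.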
Experiment [8] in a line: qHTS assay to test for compound auto fluorescence at 590 nm (red) in HEK293 cells (AID 720679). In outline:
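Plates of HEK293 cells (10% dialyzed FBS) are treated with 23 nL compound or DMSO vehicle after a 4-5 hr attachment period, incubated overnight at 37C, and read for red fluorescence at 540/590nm.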

Experiment [9] in a line: qHTS assay to test for compound auto fluorescence at 535 nm (green) in HEK293 cells (AID 720680).
A short description of experiment [10]: qHTS assay to test for compound auto fluorescence at 460 nm (blue) in HEK293 cell free culture (AID 720681). In short, it runs like this:
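Compounds were added to cell-free DMEM with 10% FBS and fluorescence read directly. The blue channel used 405 nm excitation and 460 nm emission, with triamterene as the reference fluorophore.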

The nature of experiment [11]: qHTS assay to test for compound auto fluorescence at 535 nm (green) in HEK293 cell free culture (AID 720682). In short, it runs like this:
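Read-out: 485/535 nm fluorescence intensity, calibrated against fluorescein. Medium only (DMEM + 10% FBS, no cells); test compound or DMSO vehicle added by pintool before plate reading.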

A short description of experiment [12]: qHTS assay to test for compound auto fluorescence at 590 nm (red) in HEK293 cell free culture (AID 720683). In outline:
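Cell-free wells of DMEM with 10% FBS received compound, and intrinsic fluorescence was read at excitation/emission 540/590 nm. Values expressed as equivalence to Rose Bengal sodium.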

Experiment [13] in a line: qHTS assay to test for compound auto fluorescence at 590 nm (red) in HepG2 cell free culture (AID 720684). In short, it runs like this:
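Rose Bengal sodium served as the reference for red signal. Test compounds were dispensed into serum-containing MEM (10% FBS) without cells, and plates were read at 540/590 nm.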

Experiment [14] is described as follows: qHTS assay to test for compound auto fluorescence at 460 nm (blue) in HepG2 cell free culture (AID 720685). In short, it runs like this: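 Cell-free plates of MEM plus 10% FBS received 23 nL compound or DMSO vehicle; blue-channel (405/460 nm) intensity scored against triamterene as reference fluorophore.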
A short description of experiment [15]: qHTS assay to test for compound auto fluorescence at 535 nm (green) in HepG2 cell free culture (AID 720686).
Experiment [16] can be described thus: qHTS assay to test for compound auto fluorescence at 460 nm (blue) in HepG2 cells (AID 720687). In outline:
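HepG2 cells in MEM with 10% FBS, attached overnight at 37 C, were exposed to compound or DMSO for 1 hr at 37 C, 5% CO2. Blue fluorescence was read at 405/460 nm, with triamterene as reference fluorophore.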

Experiment [17] in a line: qHTS assay to test for compound auto fluorescence at 535 nm (green) in HepG2 cells (AID 720675).
A short description of experiment [18]: qHTS assay for small molecule disruptors of the mitochondrial membrane potential (AID 720635). In outline:
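HepG2 cells exposed to compound 1 hr at 37C, then Mito-MPS dye 30 min. Ratio read of aggregate (540/590 nm) versus monomer (490/535 nm) fluorescence.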

Experiment [19] addresses Glucocorticoid receptor (Homo sapiens) (UniProt P04150). Briefly: qHTS assay to identify small molecule agonists of the glucocorticoid receptor (GR) signaling pathway (AID 720691; active = well fitted activation curve with a large enough effect in the signal ratio in the repeat runs, not every such curve was filed as active; the % refers to the signal ratio). To be noted: GR-bla HeLa, beta-lactamase reporter ratio, 18 h; activation: at 62.4 µM (top of the series). In short, it runs like this: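 A HeLa cervical cancer line expressing GR and a glucocorticoid response element-driven beta-lactamase gene is treated with compounds for 18 h; LiveBLAzer B/G FRET substrate is then applied and fluorescence read.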

For experiment [20] the target is unchanged. Kind of experiment: qHTS assay to identify small molecule antagonists of the glucocorticoid receptor (GR) signaling pathway (AID 720692; active = well fitted inhibition curve with a large enough effect in the signal ratio in the repeat runs, not every such curve was filed as active; the % refers to the signal ratio). In short, it runs like this:
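GRE-bla HeLa line, dex-stimulated (5 nM final). Compound exposure 18 h, 37 C. Beta-lactamase FRET read after 2 h RT substrate.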

Several values for one entry are separate records, joined by “and”; a condition that tells them apart may be missing. Identical values can stand only once. Results filed as inconclusive are left out. A structure can be active in one record and inactive in another. Activity calls are given as the source filed them. Unless noted, calls follow the shape of the dose curve; as a rule, active = well fitted curve in the direction sought with a large enough effect in the repeat runs; inconclusive = weak or mixed curves; inactive = no such curve, though single readings can be large; an effect the other way counts as inactive or inconclusive.

Chain of Glucocorticoid receptor (Homo sapiens) (P04150 whole entry, looked up): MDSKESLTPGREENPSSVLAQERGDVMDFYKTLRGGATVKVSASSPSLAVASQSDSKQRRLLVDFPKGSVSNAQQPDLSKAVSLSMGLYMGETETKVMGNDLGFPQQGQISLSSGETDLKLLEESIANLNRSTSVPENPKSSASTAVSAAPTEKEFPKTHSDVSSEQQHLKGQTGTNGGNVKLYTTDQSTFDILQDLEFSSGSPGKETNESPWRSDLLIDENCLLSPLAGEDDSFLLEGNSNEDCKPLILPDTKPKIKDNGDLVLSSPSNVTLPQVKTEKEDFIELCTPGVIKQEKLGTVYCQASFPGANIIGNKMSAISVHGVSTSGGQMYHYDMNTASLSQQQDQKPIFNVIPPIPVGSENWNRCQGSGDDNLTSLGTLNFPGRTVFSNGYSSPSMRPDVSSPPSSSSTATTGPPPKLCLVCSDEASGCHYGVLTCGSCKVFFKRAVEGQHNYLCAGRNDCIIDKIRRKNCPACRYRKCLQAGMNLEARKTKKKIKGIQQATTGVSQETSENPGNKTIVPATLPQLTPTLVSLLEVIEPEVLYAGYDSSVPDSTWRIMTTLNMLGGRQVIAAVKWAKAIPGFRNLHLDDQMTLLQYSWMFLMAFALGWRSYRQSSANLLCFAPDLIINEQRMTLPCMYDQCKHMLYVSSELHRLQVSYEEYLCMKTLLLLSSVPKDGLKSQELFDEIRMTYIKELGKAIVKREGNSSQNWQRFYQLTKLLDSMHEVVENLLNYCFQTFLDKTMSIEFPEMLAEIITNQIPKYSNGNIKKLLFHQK

`C[S+](CC[C@H](N)C(=O)O)C[C@H]1O[C@@H](n2cnc3c(N)ncnc32)[C@H](O)[C@@H]1O` (stereo not given in full): the Potency entry in [1], in experiment [2], in experiment [3], in experiment [4], in experiment [5] and in experiment [7] was “inactive” throughout. The Potency result in experiment [10], in [14], in experiment [15] and in experiment [16] was “inactive” throughout. The outcome in experiment [6], in experiment [8], in [9], in experiment [11], in [12] and in [13] was inactive.
For the molecule `O=C(O)C[C@H](O)C[C@H](O)/C=C/c1c(C2CC2)nc2ccccc2c1-c1ccc(F)cc1`, the Potency result in experiment [1], in experiment [2], in experiment [4], in experiment [5], in experiment [17] and in experiment [7] was “inactive” throughout. The Potency result in experiment [10], in [14], in [15] and in [16] was “inactive” throughout. Also, the call in experiment [6], in experiment [8], in [9], in [11], in experiment [12] and in experiment [13] was inactive.
Take `COc1cc2c(cc1O)CCN[C@]21CS[C@@H]2c3c(OC(C)=O)c(C)c4c(c3[C@H](COC1=O)N1[C@@H]2[C@H]2c3c(cc(C)c(OC)c3O)C[C@@H]([C@@H]1O)N2C)OCO4`: the Potency in [1] was 8.4 nM (active) and 12.2 nM (active); in experiment [2], “inactive and 243 nM (active)”; in [4], 42.2 nM (active). The Potency result in experiment [3], in [5], in experiment [17], in experiment [7], in experiment [14] and in [15] was “inactive” in each case. The Potency result in experiment [16] was “inactive”. For the same molecule, the molecule was called inactive in [6], in [8], in [9], in experiment [11], in [12] and in [13].
As to `O=C(N[C@H](CO)[C@H](O)c1ccc([N+](=O)[O-])cc1)C(Cl)Cl`, the Potency result in [1], in experiment [2], in [3], in experiment [4], in experiment [5] and in experiment [17] was “inactive” in each case. Moreover, the Potency entry in experiment [7], in [10], in experiment [14] and in [16] was “inactive” each time. In addition, the call in experiment [6], in experiment [8], in [9], in [11], in experiment [12] and in experiment [13] was inactive.
As to `CC(C)(S)C(=O)N[C@@H](CS)C(=O)O`, the Potency entry in experiment [1], in [3], in experiment [4], in experiment [5], in experiment [18] and in [17] was “inactive” throughout. The Potency result in experiment [7], in [10], in experiment [14], in experiment [15], in [16] and in experiment [19] was “inactive” throughout. The Potency entry in [20] is “inactive”. The call in experiment [6], in experiment [8], in experiment [9], in experiment [11] and in experiment [12] was inactive.
Consider `COC1[C@@H](O[C@@H]2O[C@H](C)[C@@H](O[C@H]3C[C@@](C)(O)[C@H](OC(=O)CC(C)C)[C@H](C)O3)[C@H](N(C)C)[C@H]2O)[C@@H](CC=O)C[C@@H](C)[C@@H](O)/C=C/C=C/C[C@@H](C)OC(=O)C[C@H]1OC(C)=O` (stereo not given in full), for which the Potency entry in [1], in experiment [2], in [3], in [4], in experiment [5] and in experiment [18] was “inactive” each time. The Potency result in experiment [7], in experiment [10], in experiment [14], in [15], in experiment [16] and in experiment [19] was “inactive” each time. The Potency entry in experiment [20] is “inactive”. Further, the call in [6], in [8], in [9], in experiment [11], in experiment [12] and in [13] was inactive.
With `O=C[C@H](O)[C@@H](O)[C@@H](O)[C@H](O)CO`, the Potency entry in [1], in experiment [2], in [3], in experiment [4], in experiment [5] and in [17] was “inactive” throughout. The Potency result in experiment [7], in [10], in [14], in experiment [15], in [16] and in experiment [19] was “inactive” in each case. The Potency result in experiment [20] was “inactive”. Moreover, the call in [6], in experiment [8], in [9], in experiment [11], in experiment [12] and in [13] was inactive.
